# Screens from PubChem.
# Beta apoptosis = blocks beta cell apoptosis; INS-1E cytokine-induced death, ATP luminescence, 48 h; percent of positive-control rescue, neutral wells zero; protection from apoptosis, % (test concentration not listed); actives 0.8% (n = 300,000);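 active = Every replicate reaches about 75%, or at least half do and their mean reaches it too, limit read from the data; inconclusive = At least half of replicates reach the limit but their mean does not; inactive = Under half of replicates reach the limit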;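 also: 0% = cytokine-treated negative control wells and 100% = positive control rescue; higher means more ATP so stronger rescue from cytokine killing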
# SKKanGAS inh = blocks kanamycin growth of S. pyogenes SKKanGAS strain. BacTiter-Glo, 6 h. actives 1.3% (n = 300,000). inhibition, % at 7.5 µM;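 active = mean replicate score, as percent of positive control median, at least 50; inconclusive = mean below 50 but one replicate at or above 50; inactive = mean and every replicate below 50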;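 also: strain carries kanamycin resistance gene driven by streptokinase promoter and grows in 40 µg/ml kanamycin; loss of luminescence reflects streptokinase promoter inhibition or plain growth inhibition; 0% = median of DMSO wells and 100% = positive control at its reference dose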
# Calb FLC = C. albicans growth modulation with fluconazole; C. albicans CaCi-2 (fluconazole-resistant clinical isolate) + fluconazole, Alamar Blue growth, 48 h; growth inhibition, % (concentration not given with the values); actives 0.57% (n = 300,000); AID 1979;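 active = growth inhibition above about 58% in most replicates, limit read from the data, passing the limit was not always enough; inconclusive = exactly half the replicates above a set limit; inactive = most replicates below a set limit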;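 also: all wells also contain fluconazole at 8 µg/ml as a sub-toxic cotreatment; 0% = median of DMSO wells and 100% = median of geldanamycin control wells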
# MPTP inh = permeability transition pore inhibition | isolated mouse mitochondria, Ca2+ swelling absorbance, 30 min | inhibition, % at 10 µM | actives 1.4% (n = 360,000) | AID 602449;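 active = inhibition of 50% or more, scaled per plate between neutral and stimulator controls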;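 also: 0% = DMSO wells given calcium and 100% = 1 mM EGTA wells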
# CSC inhib = cancer stem cell inhibition. actives 1.1% (n = 300,000). inhibition, % at 7.5 µM. cancer stem cell-like cells viability, luminescence; in the data active = inhibition above about 75%; inconclusive = no clear call, values can overlap the other calls; tested in HMLE shEcad cells
# Mdm2-MdmX inh = inhibitors of human Mdm2/MdmX interaction; AID 485346; SaOS-2 split-luciferase Mdm2/MdmX complementation, luminescence; inhibition, % at 8 µM; O15151+Q00987; actives 3% (n = 330,000);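 active = inhibition of at least 50% at 8 µM in the primary screen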
# Target sequence (O15151 whole entry, looked up): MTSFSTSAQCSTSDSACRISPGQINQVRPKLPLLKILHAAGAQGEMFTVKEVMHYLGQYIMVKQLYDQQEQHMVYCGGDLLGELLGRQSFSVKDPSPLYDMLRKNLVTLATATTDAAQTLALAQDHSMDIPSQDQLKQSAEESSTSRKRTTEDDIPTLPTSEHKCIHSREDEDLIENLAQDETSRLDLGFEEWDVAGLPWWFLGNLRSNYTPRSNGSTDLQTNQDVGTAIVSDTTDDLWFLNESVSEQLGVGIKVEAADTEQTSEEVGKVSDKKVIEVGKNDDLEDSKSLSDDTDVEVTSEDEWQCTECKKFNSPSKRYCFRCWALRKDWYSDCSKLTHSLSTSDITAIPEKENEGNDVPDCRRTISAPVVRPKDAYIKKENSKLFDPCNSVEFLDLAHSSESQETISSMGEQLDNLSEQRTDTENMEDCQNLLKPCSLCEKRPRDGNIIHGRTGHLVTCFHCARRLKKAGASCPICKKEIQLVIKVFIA
# Target sequence (Q00987 whole entry, looked up): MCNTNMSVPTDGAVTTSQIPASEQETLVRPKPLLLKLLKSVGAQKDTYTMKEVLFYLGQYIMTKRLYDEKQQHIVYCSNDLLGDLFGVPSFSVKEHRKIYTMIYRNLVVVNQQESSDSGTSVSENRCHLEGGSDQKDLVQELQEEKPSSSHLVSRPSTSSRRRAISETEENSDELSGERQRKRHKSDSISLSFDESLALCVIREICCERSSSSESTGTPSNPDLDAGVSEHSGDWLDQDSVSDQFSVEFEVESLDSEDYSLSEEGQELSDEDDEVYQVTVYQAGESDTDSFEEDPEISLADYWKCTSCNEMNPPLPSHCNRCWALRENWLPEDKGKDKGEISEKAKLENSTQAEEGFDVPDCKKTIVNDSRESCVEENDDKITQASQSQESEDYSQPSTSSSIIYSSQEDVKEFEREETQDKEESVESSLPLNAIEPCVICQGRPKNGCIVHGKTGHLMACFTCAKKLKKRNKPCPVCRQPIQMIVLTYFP
# Mdm2 MdmX conf = human Mdm2/MdmX binding inhibition, confirmed; shares compounds with Mdm2-MdmX inh; luminescent assay; inhibition, % at 8 µM; actives 55% (n = 10,000); AID 489028; in the data active = inhibition above about 40%
# FLuc counter = inhibits full-length luciferase, flagging false Mdm2/MdmX hits. AID 504607. actives 77% (n = 6,200). shares compounds with Mdm2-MdmX inh. inhibition, % at 8 µM. SaOS-2 full-length luciferase counterscreen, luminescence;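 active = mean inhibition at 8 µM reaching about 37%, which flags the compound as non-specific, limit read from the data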;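 also: p53-null SaOS-2 cells with luciferase driven by a doxycycline-inducible promoter; compound on cells about two nights before reading with doxycycline added after day one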
# * hit, by the source's call; u = inconclusive; x = no result shown; + = active, no number. A selection: hits, their analogues and other compounds. The true share with any hit is near 5.4%.
SMILES,Beta apoptosis,SKKanGAS inh,Calb FLC,MPTP inh,CSC inhib,Mdm2-MdmX inh,Mdm2 MdmX conf,others
CCn1cc(CN2CCN(Cc3ccccc3)C(CCO)C2)c2ccccc21 (configuration not stated),x,-4,-15,3,-6,-18,x,
CCOc1ccc(NC(=O)CN(C)C(=O)C2COc3ccccc3O2)cc1OCC (configuration not stated),-7,x,x,0,x,-18,x,
COC(=O)c1c(-c2ccc(OC)cc2)sc2ccc(N3CCOCC3)cc12,8,x,x,5,43,57*,-13,
COc1ccc2oc(C(=O)Nc3nc(-c4ccccn4)cs3)c(C)c2c1,12,84*,15,-2,30,60*,59*,FLuc counter=69*
CCN(CCCNC(=O)CCn1c(=S)[nH]c2cc3c(cc2c1=O)OCO3)c1cccc(C)c1,10,5,18,-1,-10,57*,-17,
N#CC1=C(N)NC(SCc2ccc(F)cc2)=C(C#N)C12CCCCC2,7,-10,0,43,62,59*,60*,FLuc counter=72*
CC(=O)Nc1ccc(S(=O)(=O)Oc2ccc3c(c2)C(C)=CC(C)(C)N3)cc1,34,-4,28,x,32,98*,79*,FLuc counter=21
COc1ccc(C(=O)OCC(=O)NC2CC2)cc1[N+](=O)[O-],-3,-2,1,1,-7,8,x,
O=C(Nc1ccc(Cl)cc1)Nc1ccc(Cl)c(Cl)c1,113*,x,x,x,44,89*,90*,FLuc counter=27
CCC(=O)c1c(NC)cc(C)oc1=O,-1,-5,-5,-1,-18,-3,x,
COc1ccc2c(c1)-c1c(ssc1=S)C(C)(C)N2,-14,-7,41,2,9,92*,87*,FLuc counter=55*
O=C(CCc1ccccc1)c1ccc2c(c1)OCCCO2,-7,-8,1,2,1,-133,x,
CC(C)(NS(=O)(=O)OCC(Cl)(Cl)Cl)c1ccccc1,0,11,-8,-1,8,-11,x,
Cc1nnc(N2C(=O)C(=O)/C(=C(/O)c3ccc4c(c3)OCCO4)C2c2ccc(F)cc2)s1 (configuration not stated),-7,7,0,1,-7,10,x,
Cc1cc(C)c(OCC(=O)Nc2nc(-c3ccccn3)cs2)c(C)c1,1,97*,1,-1,-6,53*,33,FLuc counter=46*
COc1cccc(/C=N/NC(=S)Nc2cccc(S(=O)(=O)N(C)C)c2)c1,-1,-1,-9,4,-6,0,x,
Cc1ccc(N2C(=O)C3C4C=CC(CNC(=S)N5CCN(c6cccc(C)c6)C(C)C5)(O4)C3C2=O)cc1 (configuration not stated),2,-9,1,5,u,35,x,
O=C(Nc1ccncc1)Nc1cccc(Cl)c1Cl,11,16,u,5,-2,24,x,
C=CC[C@@H](CC(=O)N[C@@H](CO)Cc1ccccc1)C(=O)NC[C@@H](OC(=O)[C@@H](CC=C)Cc1ccc(F)cc1)c1ccccc1,10,x,x,0,-11,52*,10,
COc1ccc(CN2C(=O)c3ccccc3C(/C=N/OCc3ccc(Cl)cc3)C2=O)cc1 (configuration not stated),0,97*,0,0,x,67*,14,
COc1cc(N(C(=O)Cc2cccs2)C(C(=O)NC2CCCCC2)c2ccc(C)cc2)ccc1-n1cnnn1 (configuration not stated),16,28,9,0,0,84*,19,
COc1ccccc1NS(=O)(=O)c1ccc(-c2cnc(C3CC3)o2)cc1,16,-15,8,-1,17,70*,64*,FLuc counter=81*
COc1ccc(CCC(=O)N2CCCC(Nc3ccccc3)C2)cc1OC (configuration not stated),2,28,5,21,-2,5,x,
CC1CCCCN1CCNC(=O)c1ccc2c(=O)n(Cc3ccc(Cl)cc3)c(=S)[nH]c2c1 (configuration not stated),5,38,28,16,-12,78*,32,
CCC(=O)N1CCN(c2ccc(NC(=O)c3cc4ccccc4o3)cc2Cl)CC1,32,20,67,-1,34,82*,25,
SMILES,Beta apoptosis,SKKanGAS inh,Calb FLC,MPTP inh,CSC inhib,Mdm2-MdmX inh,Mdm2 MdmX conf,others
CN1CCN(CCCNC(=O)c2ccc(/C=C3\Oc4ccccc4N(Cc4ccccc4F)C3=O)cc2)CC1,5,4,32,0,13,92*,12,
O=C1CCc2cc(S(=O)(=O)N3CCC(C(=O)NC4CCCC4)CC3)ccc2N1,x,6,-4,0,-7,-24,x,
CCOCCCNC(=O)/C(C#N)=C/c1ccc(Cl)c([N+](=O)[O-])c1,-7,-2,-1,-1,67,73*,2,
COc1ccc2c(c1OC)C(=O)N1c3ccccc3C(=O)N(c3ccccc3)C21 (configuration not stated),2,-13,-2,0,16,65*,62*,FLuc counter=69*
Cc1ccccc1C(=O)c1cccn1CC(=O)NCCCN1CCCCC1,-3,-7,2,2,x,12,x,
C=CCN1C(=O)c2ccc(C(=O)N3CCN(S(=O)(=O)c4ccc(C(C)C)cc4)CC3)cc2C1=O,x,-9,-4,-1,-15,9,x,
CC(=O)c1cccc(Nc2nc(-c3ccccc3)cs2)c1,-3,11,-4,0,10,-351,x,
COc1ccc(NS(=O)(=O)c2cccc(NC(=O)COc3ccccc3[N+](=O)[O-])c2)cc1,-5,x,x,2,-11,39,x,
COc1cc(/C=C2\SC(=S)N(C(C(=O)O)c3ccccc3)C2=O)cc(OC)c1OC (configuration not stated),-4,15,8,2,16,-6,x,
N#Cc1nc(/C=C/c2ccccc2)oc1NCCCN1CCOCC1,-2,-3,0,1,-25,-6,x,
COc1ccc(-c2cc(C)no2)cc1S(=O)(=O)N(C)c1ccc(C)cc1,16,11,34,-1,61,63*,50*,FLuc counter=60*
O=C(CCN1CCOCC1)Nc1cc(C(=O)Nc2ccc(Cl)cc2)ccc1N1CC2CC(C1)c1cccc(=O)n1C2 (configuration not stated),1,6,-3,-4,4,35,x,
CCCc1nnc(SCC(=O)N2CCOCC2)n1C,-8,7,3,-1,-6,-2,x,
CCOC(=O)N1CCN(S(=O)(=O)c2ccc(C(=O)N(CCN(C)C)c3nc4ccc(Cl)cc4s3)cc2)CC1,2,13,-32,0,7,-10,x,
O=C(CN1CCN(c2cnn(-c3ccccc3)c(=O)c2Cl)CC1)NC1CCS(=O)(=O)C1 (configuration not stated),x,x,x,-1,x,10,x,
COc1ccccc1CCNC(=O)CSc1nc(-c2ccco2)cc(C(F)(F)F)n1,x,-4,2,1,7,76*,43*,FLuc counter=83*
